Screening results from PubChem.
In the library only some 12% were active in any assay of this set; here they are far more common.
BAZ2B inh – inhibitors of human BAZ2B bromodomain | AlphaScreen BAZ2B-H3K14Ac peptide displacement | Potency, µM (series often up to 114 µM), without a hit: top-dose activity change, negative = inhibition, hits mostly inhibitors | 360,000 tested, 4.4% active; further: on the % scale 0 is the no-effect control and ±100 the full control effect; nearly all actives have a fitted effect of over 60% in size
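Complex of BAZ2B and biotin-H3K14Ac (50 nM apiece) forms over 30 min at RT, then faces library compounds up to 110 uM for another 30 min; AlphaScreen beads added, 20 min dark incubation, luminescence read.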
HP1b binding inh – HP1-beta chromodomain-methylated histone interaction inhibition; 390,000 tested, 0.56% active; P83916; AlphaScreen HP1-beta / biotin-H3K9me3 peptide binding; Potency, µM (titrated, usually from 114 µM), for inactives: at the top dose activity change, negative = inhibition, usual class: inhibitors; further: nearly all actives have a fitted effect of over 70% in size
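HP1-beta protein (50 nM final) preincubated 30 min at room temperature with biotinylated H3(1-18)K9me3 peptide (50 nM) in PBS pH 7.4, 0.01% Tween-20, then compound added for 30 min. AlphaScreen streptavidin donor/nickel chelate acceptor beads (10 ug/mL final), 30 min dark, luminescence read.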
Sfp inh – inhibitors of Bacillus subtilis Sfp phosphopantetheinyl transferase; Biochemical Sfp PPTase activity, qHTS; Potency, µM, inactives show largest response in the series, negative = inhibition, hits mostly inhibitors; 310,000 tested, 3.5% active;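 further: the enzyme is Sfp with the accession as filed and its product quenches rhodamine fluorescence; 0% = enzyme reaction without inhibitor and -100% = no enzyme wells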
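Buffer: 50 mM Hepes-Na pH 7.6, 10 mM MgCl2, 0.01% Nonidet P-40, 0.01% BSA. Enzyme 15 nM, pre-exposed to compound 15 min; substrates then added and fluorescence change tracked over 30 min.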
JMJD2A Tudor inh – JMJD2A Tudor domain (human) inhibition. AlphaScreen JMJD2A-Tudor / H3K4me3 peptide binding. Potency, µM (titrated, usually from 114 µM), for the others: at the highest dose activity change, negative = inhibition, most hits filed as inhibitors. AID 504339. 390,000 tested, 4.4% active. O75164; further: on the % scale 0 is the no-effect control and ±100 the full control effect; nearly all actives have a fitted effect of over 50% in size
L3MBTL1 inh – L3MBTL1 (human) inhibition; AID 485360; AlphaScreen L3MBTL1–H3K9me1 peptide binding; 230,000 tested, 0.66% active; Q9Y468; Potency, µM (titrated, usually from 57.1 µM), for the others: top-dose activity, negative = inhibition, hits mostly inhibitors; further: on the % scale 0 is the no-effect control and ±100 the full control effect; nearly all actives have a fitted effect of over 60% in size
Target sequence (Q9Y468 whole entry, looked up): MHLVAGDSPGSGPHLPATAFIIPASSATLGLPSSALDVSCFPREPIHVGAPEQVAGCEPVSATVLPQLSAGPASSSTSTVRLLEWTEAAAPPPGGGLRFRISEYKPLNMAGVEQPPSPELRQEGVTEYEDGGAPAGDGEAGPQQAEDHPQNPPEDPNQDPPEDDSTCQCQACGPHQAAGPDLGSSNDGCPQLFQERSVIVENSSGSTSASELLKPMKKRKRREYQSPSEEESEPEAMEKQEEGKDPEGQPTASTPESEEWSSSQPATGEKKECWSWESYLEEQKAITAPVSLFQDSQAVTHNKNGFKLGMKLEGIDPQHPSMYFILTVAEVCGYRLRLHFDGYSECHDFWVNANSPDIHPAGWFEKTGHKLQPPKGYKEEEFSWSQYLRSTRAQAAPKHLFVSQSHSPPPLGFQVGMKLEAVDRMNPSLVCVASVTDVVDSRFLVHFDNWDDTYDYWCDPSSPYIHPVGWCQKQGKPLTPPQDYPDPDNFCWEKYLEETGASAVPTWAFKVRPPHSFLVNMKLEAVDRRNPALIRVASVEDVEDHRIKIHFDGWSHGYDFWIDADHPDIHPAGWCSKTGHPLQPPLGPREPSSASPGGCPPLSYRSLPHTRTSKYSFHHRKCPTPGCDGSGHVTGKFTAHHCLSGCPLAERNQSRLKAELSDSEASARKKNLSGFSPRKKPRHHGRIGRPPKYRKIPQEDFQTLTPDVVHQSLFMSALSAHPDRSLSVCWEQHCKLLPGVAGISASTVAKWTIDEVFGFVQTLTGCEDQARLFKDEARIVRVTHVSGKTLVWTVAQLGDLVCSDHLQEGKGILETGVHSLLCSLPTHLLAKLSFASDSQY
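Displacement of a biotinylated histone H3(1-15) peptide monomethylated at Lys9 (75 nM) from L3MBTL1 (50 nM) was measured by AlphaScreen after a 30 min room-temperature compound incubation; cefsulodin titration served as intraplate control.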
G9a block – inhibitors of human histone lysine methyltransferase G9a; Q96KQ7; 350,000 tested, 8.8% active; G9a H3K9 monomethylation, AlphaScreen, 2 h; Potency, µM (highest dose often 102 µM), for the others: at the highest dose activity, negative = inhibition, hits mostly inhibitors; further: on the % scale 0 is the no-effect control and ±100 the full control effect; nearly all actives have a fitted effect of over 75% in size
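AlphaScreen detection with an anti-monomethyl H3K9 antibody quantified product after a 2 h room-temperature reaction containing 500 nM biotinylated H3K9 peptide, 20 µM SAM and 20 nM enzyme, which had been preincubated 15 min with compound.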
* = called active by the depositor; ? = inconclusive; . = not tested or not shown; [ ] = another dose, or the depositor's remark. The call rests on the fitted dose curve; in most records, active means well fitted curve in the direction sought with a large enough effect; inconclusive means small, poorly fitted or top-dose-only effect, or another doubt; inactive means no such curve, though single readings can be large; an effect the other way counts as inactive or inconclusive. Potency means the concentration at half of the fitted maximal effect.

SMILES	BAZ2B inh	HP1b binding inh	Sfp inh	JMJD2A Tudor inh	L3MBTL1 inh	G9a block
COc1cccc(CNC(=O)c2cc3cc(C)ccc3n2C)c1	2%	47%	.	-5%	.	2%[59 µM]
COc1cccc(N2CCN(C(=O)c3cc4cc5cc(C)ccc5nc4s3)CC2)c1	1%	22%[57 µM]	.	1%	.	7%[59 µM]
Cn1ccnc1SCC(=O)c1c[nH]c2ccccc12	-12%	23%	13%	?	-9%	-6%
CC(C)C(=O)Nc1cccc(NC(=S)NC(=O)c2ccc3c(c2)OCO3)c1	-15%	11%	22%	22µM*	.	65%
Cc1ccc(NC(=O)CN2C(=O)S/C(=C\c3cc(Cl)c(OCC(=O)O)c(Cl)c3)C2=O)cc1	40µM*	20µM*	50µM*	45µM*	0%	40µM*
N#Cc1c(C(F)(F)F)cc(-c2ccco2)nc1SCc1ccncc1	7%	60%	-4%	4%	-1%	?
COc1ccc(OC)c(NC(=O)CN2C(=O)NC3(CCCc4ccccc43)C2=O)c1 (stereo not drawn)	-28%	22%	.	-27%	-6%	?
CCOc1ccc(C2c3c(oc4cc(C)c(C)cc4c3=O)C(=O)N2CCCN2CCOCC2)cc1 (stereo not drawn)	9%	45%	50µM*	-15%	.	28µM*
CC1(C)CC(=O)C2=C(C1)O[C@@]1(CCCCN3C(=O)c4ccccc4C3=O)Cc3cc(C#N)ccc3C2O1	-2%[22.9 µM]	.	-3%	.	.	.
COc1ccc(C2C(Oc3ccccc3)C(=O)N2c2cc(C)ccc2C)cc1OC (stereo not drawn)	1%	35%	4%	-6%	-5%	.
COc1cc(/C=C2\C(=O)N(c3ccc(S(N)(=O)=O)cc3)N=C2C)ccc1OC(=O)c1ccco1	?	3%	?	?	.	?
Cc1ccc(C(=O)NCC(c2cccnc2)N2CCc3ccccc3C2)cc1C (stereo not drawn)	13µM*	7%	.	?	.	?
COc1ccc(S(=O)(=O)N2CCN(C3CC4CCC3C4)CC2)cc1 (stereo not drawn)	-30%	2%	-8%	3.2µM*	.	22µM*
Cc1sc2ncnc(Sc3ccccc3C(=O)Nc3ccc(C#N)cc3)c2c1C	-28%	12%	-5%	-16%	-18%	?
COc1ccc([C@]23Cc4cc(C#N)ccc4C(O2)c2c(cc(C)n(-c4ccccc4)c2=O)O3)cc1	-9%[22.9 µM]	.	8%	.	.	26%[2.33 µM]
CCN1C=C(Cc2ccc(OC)cc2)C2=C(C1)C(c1ccc(OC)cc1)C(C#N)=C(N)O2 (stereo not drawn)	45µM*	-29%	-22%	?	-18%	?
O=C1CCSC2(C(=O)N(Cc3ccccc3)c3ccccc32)N1c1ccccc1 (stereo not drawn)	-5%[57.1 µM]	5%	.	-33%	.	-34%[59 µM]
Nc1c(C(=O)NC2CCCC2)sc2nc(-c3cccs3)ccc12	4%	52%	45µM*	-7%	.	-48%[2.33 µM]
CC(=O)c1ccc(N=Nc2ccc(C)cc2)cc1	7.9µM*	?	0%	7.9µM*	.	7.9µM*
CC1CCc2c(nc3ncnn3c2N2CC(C)OC(C)C2)C1 (stereo not drawn)	23%	27%	7%	15%	35%	1%[2.33 µM]
C[C@@H]1NC(=O)c2cc([N+](=O)[O-])cc(I)c2NCCCC[C@@H](C(N)=O)NC(=O)[C@H](CCC(=O)O)NC1=O	-33%	10%	-11%	-17%	-6%	40µM*
COc1ccc(N2CCN(C(=O)CCCCCn3c(=O)[nH]c4ccsc4c3=O)CC2)cc1	-21%	-16%	10%	-25%	-12%	40µM*
COc1ccc(OC)c(Nc2ncc3c(n2)CCN(Cc2cc(OC)c(OC)c(OC)c2)C3)c1	-25%	-15%	.	-28%	.	?
Cn1c(=O)oc2cc(S(=O)(=O)N3CCC(C(=O)NCCc4ccccc4)CC3)ccc21	3%	30%	1%	-10%	.	.
O=C(CN1CCN(c2ccc(F)cc2)CC1)Nc1ccccc1Br	-31%	-5%	-10%	-22%	.	-5%
SMILES	BAZ2B inh	HP1b binding inh	Sfp inh	JMJD2A Tudor inh	L3MBTL1 inh	G9a block
Cc1c(C(=O)N(C)C)sc2nc(-c3ccccn3)[nH]c(=O)c12	10µM*	8%	89µM*	50µM*	.	?
CCC(=O)N1CCc2cc(Br)cc(S(=O)(=O)N3CCCC(C(=O)NCc4cccc(OC)c4)C3)c21 (stereo not drawn)	2%	29%	.	-23%	.	-6%[59 µM]
CN(C)CCCNS(=O)(=O)c1ccc(NC2CCCCCC2)c([N+](=O)[O-])c1	?	-6%	-6%	?	.	71µM*
CCN(CC)CCOc1ccc(/C(=C(/Cl)c2ccccc2)c2ccccc2)cc1	?	?	?	56µM*	-15%	.
C/C(N)=C(/C#N)C(=O)CSc1nc2cc(Cl)ccc2s1	-10%	10%	-11%	-19%	-9%	14µM*
COc1ccc(CNc2ccc(C)cc2)cc1Br	50µM*	?	-14%	-36%[57.1 µM]	?	?
COc1ccccc1NC(=O)CSc1nnc2c(n1)[nH]c1ccccc12	-12%	3%	.	-3%	.	3%[59 µM]
CCN1CCN(C(C)C(=O)Nc2c(C)n(C)n(-c3ccccc3)c2=O)CC1 (stereo not drawn)	50µM*	?	?	7.9µM*	-2%	11µM*
COc1ccc(C(CC(=O)NCc2ccccc2)Sc2n[nH]c(-c3ccc(Cl)cc3)n2)cc1 (stereo not drawn)	7%	20%	5%	-17%	-2%	25µM*
O=[N+]([O-])c1ccc(N2CCN(C(=S)c3cccc([N+](=O)[O-])c3)CC2)cc1	56µM*	11µM*	5.6µM*	?	.	2µM*
COc1ccc2c(C)cc(SCC(=O)Nc3ccc(Cl)cn3)nc2c1	-25%	-11%	-17%	-25%	?	13µM*
Nc1cc(Cl)nc(N/N=C/c2c(O)ccc3ccccc23)n1	2%	18%	23%	-12%	-16%	-19%[59 µM]
CC(=O)Nc1ccc(-n2cc3c(c2-c2ccc(C)cc2)c(=O)n(C)c(=O)n3C)cc1	?	-10%	.	-35%	.	?
Cn1c(N)c(C(=O)COC(=O)CSc2cccc3cccc(Cl)c23)c(=O)n(C)c1=O	?	-11%	12%	50µM*	-16%	.
C#CCOc1c(Cl)cc(/C=C2/C(=O)ON=C2C)cc1OCC	-36%	4%	79µM*	-13%	.	40µM*
CCOC(=O)c1c(NC(=O)C2COc3ccccc3O2)sc(C(C)=O)c1C (stereo not drawn)	4%	-17%	5%	-14%	.	50µM*
COC(=O)c1ccccc1NC(=S)N(C)C	-1%	3%	19%	-13%	1%	25%[59 µM]
COc1ccc(-n2c(Cc3cccn3C)nnc2SCC(=O)N2CCC(C)CC2)cc1	-35%	18%	?	-26%	-10%	?
CC(CSc1n[nH]c(=S)s1)c1ccccc1 (stereo not drawn)	.	50µM*	.	18µM*	.	.
N#C/C(=N\Nc1ccc(Cl)cc1)C(=O)c1ccccc1	50µM*	?	6%	45µM*	.	?
O=C(O)c1cc([N+](=O)[O-])ccc1NCc1ccccc1Cl	-8%	-22%	4%	-31%	.	?
COc1cc(C/C=C/c2ccccc2)c(OC)cc1O	.	.	-40%	.	.	?
NC(=S)N=Nc1c(O)[nH]c2cc(F)c(F)cc12	4%	20%	45µM*	-26%	-7%	6%[59 µM]
